Assay outcomes: PubChem, National Center for Advancing Translational Sciences (NCATS)
HEK293 tox: Cytotoxic Profiling in HEK 293 Cell Line of Diverse Libraries Using Quantitative High-Throughput Screening; HEK 293 viability, ATP luminescence (CellTiter-Glo), 48-72 h; Potency, µM (series often up to 115 µM), inactives show at the top dose activity change, negative = cytotoxicity, most hits filed as inhibitors; 94,000 compounds, 6.6% hits; AID 1345083, 2018; further: nearly all actives have a fitted effect of over 60% in size
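Read-out: CellTiter-Glo ATP luminescence. Cells: HEK 293, 250 cells/well. Exposure: 48 or 72 hr, 37 degree Celsius.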
SNCA viab count: GF-AFC viability counterscreen for inhibitors of alpha-synuclein gene (SNCA) expression. 150,000 compounds, 0.12% hits. HEK-293-SNCA-luc viability, GF-AFC fluorescence, 24 h. Potency, µM (doses to about 57.1 µM), for inactives: top-dose activity change, negative = cytotoxicity, actives largely listed as cytotoxic. AID 1671193, 2021;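 further: 0% = DMSO-treated cells and -100% = medium-only wells without cells; nearly all actives have a fitted effect of over 30% in size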
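HEK-293-SNCA-luc cells (1500/well) plated 24 h, then exposed 24 h to a dilution series; GF-AFC added 30 min at 37C, fluorescence 405/540 nm; normalised to medium-only and DMSO wells, Hill fit.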
Luciferase inh: Firefly luciferase inhibition profiling of diverse chemical library using quantitative high-throughput screening | Luciferin 4-monooxygenase (Photinus pyralis), P08659 | 76,000 compounds, 2.5% hits | Potency, µM (doses to about 115 µM), actives largely listed as inhibitors | purified P. pyralis luciferase, luminescence, biochemical; further: nearly all actives have a fitted effect of over 65% in size
Target sequence (P08659 whole entry, looked up): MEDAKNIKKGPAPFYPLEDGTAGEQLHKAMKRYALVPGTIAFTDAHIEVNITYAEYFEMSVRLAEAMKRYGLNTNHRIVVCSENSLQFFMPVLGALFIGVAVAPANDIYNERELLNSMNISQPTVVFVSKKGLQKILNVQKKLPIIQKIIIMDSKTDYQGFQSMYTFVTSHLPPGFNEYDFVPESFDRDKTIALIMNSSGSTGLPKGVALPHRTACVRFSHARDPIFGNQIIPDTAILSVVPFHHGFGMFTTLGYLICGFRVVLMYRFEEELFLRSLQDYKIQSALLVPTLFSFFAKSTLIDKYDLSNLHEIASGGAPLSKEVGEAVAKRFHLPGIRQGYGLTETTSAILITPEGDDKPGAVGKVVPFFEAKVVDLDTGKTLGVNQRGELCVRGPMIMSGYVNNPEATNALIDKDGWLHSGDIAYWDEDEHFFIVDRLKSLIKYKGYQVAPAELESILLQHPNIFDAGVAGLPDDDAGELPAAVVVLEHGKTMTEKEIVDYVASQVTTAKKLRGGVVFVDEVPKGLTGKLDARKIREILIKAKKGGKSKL
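Purified 10nM P. pyralis luciferase with 10uM D-luciferin and 10uM ATP in 50mM Tris acetate pH 7.5, 10mM Mg acetate, 0.01% Tween-20, 0.05% BSA. qHTS titration; luminescence read by CCD imager.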
3T3 cytotox: Cytotoxic Profiling in NIH 3T3 Cell Line of Diverse Libraries Using Quantitative High-Throughput Screening. Potency, µM (titrated, usually from 96.7 µM), without a hit: at the highest dose activity change, negative = cytotoxicity, usual class: inhibitors. AID 1345082, 2018. 94,000 compounds, 4.3% hits. NIH 3T3 viability, CellTiter-Glo ATP luminescence, 48-72 h; further: nearly all actives have a fitted effect of over 55% in size
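First NIH 3T3 cells are plated at 400 cells/well; next compound is pinned in; then plates incubate 48 or 72 hr at 37 °C; finally CellTiter-Glo is added and luminescence read after 10 min.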
SNCA expr inhib: Primary qHTS assay for inhibitors of alpha-synuclein gene (SNCA) expression | HEK-293 SNCA-luciferase knock-in, luminescence, 24 h | 140,000 compounds, 0.17% hits | Potency, µM (titrated, usually from 57.2 µM), without a hit: top-dose activity change, negative = inhibition, actives largely listed as inhibitors;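 further: plate controls were DMSO cells for no effect and cell-free wells for full effect; nearly all actives have a fitted effect of over 45% in size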
hNpr1 antagonist: Natriuretic polypeptide receptor (hNpr1) antagonism - Primary qHTS; Atrial natriuretic peptide receptor 1 (Homo sapiens), P16066; HEK293 hNpr1 GloSensor cGMP, ANP-stimulated luminescence; Potency, µM (highest dose often 46.3 µM), inactives show top-dose activity change, negative = inhibition, actives largely listed as inhibitors; 76,000 compounds, 1.6% hits; AID 1347048, 2019; calls by dose curve; further: nearly all actives have a fitted effect of over 60% in size
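HEK293 cells stably expressing human Npr1 and cGMP GloSensor pGS-40F, loaded 2 h with 2% GloSensor reagent, given compound 30 min at room temperature. Luminescence read before and 20 min after 0.1 nM hNppA.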
The depositor's hits bear a star; i = inactive; ? = inconclusive; · = no result shown; [ ] = another dose, or the depositor's remark. Only some compounds are listed: those with a hit (about 7.2% of all), similar ones and a draw of the others. Unless noted, the call rests on the fitted dose curve; in most records, active means well fitted curve in the direction sought with a large enough effect; inconclusive means small, poorly fitted or top-dose-only effect, or another doubt; inactive means no such curve, though single readings can be large; an effect the other way counts as inactive or inconclusive. Unless noted, on the % scale 0 is the no-effect control and ±100 the full control effect; potency means the concentration at half of the fitted maximal effect.

SMILES | HEK293 tox | SNCA viab count | Luciferase inh | 3T3 cytotox | SNCA expr inhib | hNpr1 antagonist
Clc1ccc(-c2cnc([C@@H]3COCCN3CC3CC3)[nH]2)s1 | 89µM* | -4%[87.6 µM] | i | ? | -19%[87.6 µM] | -5%[70.6 µM]
CNC(=O)c1cc(-c2ccc(CO)cc2)cc2c1OCCN2Cc1cccnc1 | -3%[172 µM] | 6%[87.6 µM] | i | 45µM* | 3%[87.6 µM] | 10%[70.6 µM]
COc1ccc(-c2nnc3ccc(NC4CCCCC4)nn23)nc1 | -35%[172 µM] | -4%[87.6 µM] | i | -41%[138 µM] | 6%[87.6 µM] | -12%[70.6 µM]
COc1ccc(Nc2ccnc(N3CCN(C(=O)c4ccc(OC)cc4)CC3)n2)cc1 | 25µM* | -6% | · | 25µM* | 5% | ·
COc1ccccc1-c1cc(C(=O)Nc2cccc(C(F)(F)F)c2)c2cnn(C)c2n1 | 14µM* | · | · | ? | · | ·
Cc1ccccc1[S+](=O)([O-])N1CCC2(CC1)OCCN(Cc1ccccc1)C2=O | ? | -5%[87.6 µM] | i | ? | -3%[87.6 µM] | -5%[70.6 µM]
O=C(Nc1nccs1)[C@@H]1C[C@H](c2ccc(F)cc2)N(Cc2ccccc2Cl)C1 | ? | -21%[87.6 µM] | i | 32µM* | -30%[87.6 µM] | -3%[70.6 µM]
O=C(NCc1cccc(C(F)(F)F)c1)c1ccc2oc(-c3ccncc3)nc2c1 | ? | 13% | · | -16% | -1% | ·
CN(Cc1cccnc1)C1CCCc2ccccc21 (stereo unspecified) | 56µM* | 6%[87.6 µM] | i | ? | -2%[87.6 µM] | 0%[70.6 µM]
O=C(NCc1nnc2n1CCC2)c1ccc2nc(-c3ccc(F)cc3)cn2c1 | i | 6% | ? | 3% | 21% | -1%
COCC1CN(C)CC12CCN(C(=O)c1cc3ccccc3[nH]1)CC2 (stereo unspecified) | 89µM* | 1% | ? | -18% | 2% | -18%
O=C1CCN(C(=O)c2ccc3ccccc3n2)CCOCCN1 | i | ? | i | -5% | 8% | -2%
c1cc(-c2ncon2)cc(N2CCc3nc[nH]c3C2)n1 | -9% | 4% | i | -4% | -13% | 1%
c1ccc(CN2CCN(c3ncnc4c3cnn4-c3ccccc3)CC2)cc1 | · | -7% | · | · | 23% | ·
O=C(Nc1ccccc1)N[C@H]1CO[C@H]2[C@@H]1OC[C@H]2OC(=O)Nc1ccccc1 | ? | 1%[87.6 µM] | 45µM* | -32%[174 µM] | 67%[87.6 µM] | -3%[70.6 µM]
Cc1ccc2oc([C@H]3CCN(Cc4ccc(N(C)C)cc4)C3)nc2c1 | ? | 3%[87.6 µM] | 45µM* | ? | 94%[87.6 µM] | -20%[70.6 µM]
COc1ccc(-c2cc(N3CCN(C(=O)c4ccccc4Br)CC3)n[nH]2)cc1 | ? | ? | i | ? | ? | ?
CCCNC(=O)NC[C@@H]1C=C(C)[C@H](Cc2nc3nc(OC)ccc3[nH]2)C[C@H]1C(C)C | 63µM* | ? | i | 89µM* | -20%[87.6 µM] | -19%[70.6 µM]
CCC(C(=O)N1CCCN(c2cc(-c3ccc(OC)cc3)[nH]n2)CC1)c1ccccc1 (stereo unspecified) | 40µM* | -9% | i | ? | 2% | -2%
O=C(NCc1cccc(Cl)c1)c1cnc2c(c1)N(C(=O)CCc1ccccc1)CCC2 | ? | -6%[87.6 µM] | i | 100µM* | 3%[87.6 µM] | -18%[70.6 µM]
CCN(CC)Cc1nc(C2(O)CCN(Cc3ccccc3O)CC2)cs1 | -24%[172 µM] | 0%[87.6 µM] | i | ? | -4%[87.6 µM] | 2%[70.6 µM]
Cc1ccc(-c2cc3c(=O)n(CCNC(=O)Cc4cccc(F)c4)ccn3n2)cc1C | -18% | -5% | 3.5µM* | ? | 21% | ?
Cn1ccc2c(C(=O)NCc3cnccn3)nc(-c3cccc(N4CCOCC4)c3)cc21 | -21%[172 µM] | -13%[87.6 µM] | i | ? | 6%[87.6 µM] | 5%[70.6 µM]
CN(C)c1ncc2c(n1)C(C)(C(=O)NCc1cccc(Cl)c1)CCC2 (stereo unspecified) | 100µM* | -2%[87.6 µM] | i | ? | -15%[87.6 µM] | -22%[70.6 µM]
COc1cc(OC)cc(C(=O)N2CCC3(C2)NC(=O)N(Cc2ccc(Cl)cc2)C3=O)c1 (stereo unspecified) | ? | -13% | i | ? | -28% | 5%
SMILES | HEK293 tox | SNCA viab count | Luciferase inh | 3T3 cytotox | SNCA expr inhib | hNpr1 antagonist
CCOc1cc(=O)n2c(c1C(=O)Nc1ccc3c(c1)OCO3)CCCC2 | ? | -9% | 40µM* | ? | 39% | -1%
CN(CC1CCOC1)S(=O)(=O)c1ccc(Cl)cc1 (stereo unspecified) | 8% | -13% | i | i | -17% | 6%
CC(C)C[C@@H]1N[C@H](C(=O)NCCN(C)C)Cc2c[nH]c3cccc1c23 | 100µM* | -3%[87.6 µM] | i | 56µM* | ? | 1%[70.6 µM]
Cc1ccc(C)c(OCC(=O)c2ccc3c(c2)N(CCCC(=O)NCC2CC2)C(=O)CO3)c1 | ? | ? | i | ? | -11% | -18%
Cc1cn2nc(C(=O)N3CCC(NC(=O)c4cccn4C)CC3)cc2c(=O)[nH]1 | 1% | 7% | i | -19% | -21% | 1%
CCNC(=O)Cc1ccc(N(Cc2ccc(F)cc2)C(=O)c2ccco2)cc1 | -24% | 3% | i | -18% | 4% | 2%
Cn1ccc(NC(=O)[C@@H]2C[C@H](c3ccc(F)cc3)N(Cc3ccccc3Cl)C2)n1 | 50µM* | ? | i | ? | -28%[87.6 µM] | ?
O=c1cc2c(nn1Cc1cccc(Br)c1)CCCCC2 | ? | -11% | 32µM* | ? | 80% | 1%
Cc1nnc2ccc(N3CCC(NC(=O)Cc4ccc(F)cc4)CC3)nn12 | i | · | · | -17% | · | ·
Cc1ccc(C2Cn3cnc(C(=O)N4CCC(C(=O)NCCC5=CCCCC5)CC4)c3CO2)cc1 (stereo unspecified) | -14% | 10% | 28µM* | -26% | 34% | -10%
CCCCc1cc(C[C@@H]2C[C@H](NC(=O)c3cccc(F)c3)C2(C)C)no1 | 63µM* | -20%[87.6 µM] | i | 63µM* | -15%[87.6 µM] | ?
COc1ccc(C(C)NC(=O)c2noc(-c3ccccc3F)n2)cc1OC (stereo unspecified) | -24% | -7% | i | ? | 7% | -16%
COc1ccc(Nc2n[nH]c(C(O)c3cccc(C(F)(F)F)c3)n2)cn1 (stereo unspecified) | ? | -6%[87.6 µM] | i | ? | -26%[87.6 µM] | -22%[70.6 µM]
CCOC(=O)N1CCC(N(C)CC2CCN(CCc3ccc(F)cc3)CC2)CC1 | ? | 1% | i | ? | ? | 1%
